# Compound activity as filed in PubChem BioAssay.
# Hits are enriched below; roughly 0.83% of the tested compounds scored in any of these assays.
# NR5A2 inv ag = LRH-1 (NR5A2) inverse agonists, primary screen, cell-based, luminescence, HEK293T, StAR-luciferase reporter | Nuclear receptor subfamily 5 group A member 2 (Homo sapiens), O00482 | LRH-1 transfected, 24 h | inhibition, % at 3.6 µM | actives 0.13% (n = 360,000) | AID 602396, 2012;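 active means inhibition above the mean inhibition of all tested compounds plus 3 SD, cut at about 73% in these data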;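 further: 0% = DMSO wells and 100% = reporter-only cells lacking LRH-1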
# SRC1 inh = SRC1 coactivator transcriptional activity inhibitors, primary screen, cell-based, luminescence | Nuclear receptor coactivator 1 (Homo sapiens), Q15788 | HEK293 GAL4-SRC1 luciferase reporter | inhibition, % at 3.6 µM | actives 0.12% (n = 360,000) | AID 588354, 2011;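 active means inhibition above the campaign mean plus 3 SD, with each screening campaign given its own cutoff, cut at about 60% in these data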;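 further: 0% = DMSO treated cells and 100% = gossypol at 36 µM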
# Target sequence (Q15788 whole entry, looked up, the tested form may be a part): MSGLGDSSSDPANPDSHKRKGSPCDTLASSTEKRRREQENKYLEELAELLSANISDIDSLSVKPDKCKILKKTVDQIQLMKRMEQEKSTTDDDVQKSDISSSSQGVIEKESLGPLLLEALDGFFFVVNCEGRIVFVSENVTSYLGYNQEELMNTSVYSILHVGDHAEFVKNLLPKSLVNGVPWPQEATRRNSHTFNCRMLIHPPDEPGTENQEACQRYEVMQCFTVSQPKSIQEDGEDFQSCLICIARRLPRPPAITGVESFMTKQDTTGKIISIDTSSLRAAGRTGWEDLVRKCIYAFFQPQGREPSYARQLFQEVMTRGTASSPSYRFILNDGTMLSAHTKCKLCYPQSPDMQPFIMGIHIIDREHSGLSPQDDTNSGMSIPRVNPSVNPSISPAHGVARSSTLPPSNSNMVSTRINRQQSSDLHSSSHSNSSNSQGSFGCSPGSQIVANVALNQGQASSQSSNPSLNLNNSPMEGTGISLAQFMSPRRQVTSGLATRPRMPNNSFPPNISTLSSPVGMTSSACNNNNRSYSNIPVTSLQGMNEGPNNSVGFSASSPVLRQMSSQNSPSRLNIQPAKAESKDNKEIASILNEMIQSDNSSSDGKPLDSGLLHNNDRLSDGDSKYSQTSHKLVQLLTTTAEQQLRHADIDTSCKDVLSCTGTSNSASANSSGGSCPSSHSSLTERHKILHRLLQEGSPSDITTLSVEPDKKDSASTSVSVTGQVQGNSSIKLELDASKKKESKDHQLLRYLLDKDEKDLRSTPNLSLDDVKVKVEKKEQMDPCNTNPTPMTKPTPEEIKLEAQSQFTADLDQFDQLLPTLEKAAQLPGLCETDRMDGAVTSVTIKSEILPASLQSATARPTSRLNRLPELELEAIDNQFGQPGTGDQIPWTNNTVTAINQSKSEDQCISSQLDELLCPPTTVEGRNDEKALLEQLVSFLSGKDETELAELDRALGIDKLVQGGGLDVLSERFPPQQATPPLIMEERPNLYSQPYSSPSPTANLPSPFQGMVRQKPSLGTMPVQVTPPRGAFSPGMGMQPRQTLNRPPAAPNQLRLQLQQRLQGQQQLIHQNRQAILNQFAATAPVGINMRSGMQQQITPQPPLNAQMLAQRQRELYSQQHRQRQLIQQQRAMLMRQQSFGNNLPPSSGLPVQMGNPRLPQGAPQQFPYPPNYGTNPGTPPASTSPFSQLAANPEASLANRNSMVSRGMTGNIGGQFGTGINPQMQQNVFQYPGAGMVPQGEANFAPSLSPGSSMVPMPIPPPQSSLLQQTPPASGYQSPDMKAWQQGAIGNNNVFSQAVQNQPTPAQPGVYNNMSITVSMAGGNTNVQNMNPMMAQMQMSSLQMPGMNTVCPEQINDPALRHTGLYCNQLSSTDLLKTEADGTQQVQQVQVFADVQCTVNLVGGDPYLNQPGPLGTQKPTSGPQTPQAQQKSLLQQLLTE
# NCOA3 inh = SRC3 coactivator transcriptional activity inhibitors, primary screen, cell-based, luminescence; inhibition, % at 3.6 µM; Nuclear receptor coactivator 3 (Homo sapiens), Q9Y6Q9; actives 0.17% (n = 360,000); AID 588352, 2011; HEK293 GAL4-SRC3 luciferase reporter;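 active means inhibition above a per-campaign cutoff, the mean of all compounds plus 3 SD, cut at about 60% in these data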;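 further: 0% = DMSO-treated cells and 100% = gossypol-treated cells at 36 µM; higher means less SRC3-driven luciferase light from the GAL4 reporter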
# Gli-Sufu block = Gli-Sufu pathway antagonists, primary screen, luciferase luminescence, Sufu-KO-LIGHT cells, uHTS. Sufu-KO-LIGHT fibroblasts, Gli luciferase reporter luminescence. inhibition, % at 5 µM. actives 0.74% (n = 340,000). AID 588413, 2011;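 active means inhibition above about 55%, limit read from the data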;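 further: 0% = DMSO-treated cells and 100% = wells with medium but no cells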
# NCOA2 inhibitor = inhibition of GAL4-SRC2 driven luciferase reporter, primary screen, SRC2 inhibitor project, cell-based, luminescence | Nuclear receptor coactivator 2 (Homo sapiens), Q15596 | HEK293 GAL4-SRC2 luciferase reporter | inhibition, % at 9 µM | actives 0.17% (n = 370,000);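 active means inhibition above the mean inhibition of all tested compounds plus 3 SD, set per campaign, cut at about 52% in these data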;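 further: 0% = DMSO treated cells and 100% = cells given Gossypol at 36 µM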
# Gli-Sufu confirm = Gli-SUFU pathway antagonists, confirmation, single concentration, luciferase luminescence, Sufu-KO-LIGHT cells; shares compounds with Gli-Sufu block; inhibition, % at 5 µM; Gli luciferase reporter; actives 40% (n = 2,500);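 active means mean inhibition at 5 µM reaching about 45%, limit read from the data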;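 further: plate controls were DMSO-treated cells for no effect and wells lacking cells for full effect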
# SufuKO cytotox = cytotoxicity in Sufu-KO-LIGHT cells, confirmation, cytotoxicity control for Gli-SUFU antagonist project, cell-based, ATP luminescence, single concentration | cytotoxicity, % at 5 µM | shares compounds with Gli-Sufu block | actives 32% (n = 2,500);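 active means mean cytotoxicity at 5 µM above about 25%, limit read from the data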;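 further: cells exposed to compound overnight for roughly 16 to 18 hours; plate controls were DMSO wells with cells for no effect and medium without cells for full effect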
# Wnt3a counter = Wnt3a reporter signal inhibition, confirmation, counter-screen for Gli-SUFU antagonist project, Wnt-LIGHT cells, luminescence, single concentration | actives 20% (n = 2,500) | Wnt3a-driven luciferase reporter | shares compounds with Gli-Sufu block | inhibition, % at 6.25 µM;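 active means mean inhibition above about 25%, limit read from the data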
# * hit, by the source's call; . = not tested or not shown.
SMILES,NR5A2 inv ag,SRC1 inh,NCOA3 inh,Gli-Sufu block,NCOA2 inhibitor,Gli-Sufu confirm,SufuKO cytotox,Wnt3a counter
Cc1oc(-c2ccccc2)cc1C(N)=O,-27.9,-6.0,2.2,99.9*,-6.8,8.0,8.5,-20.2
O=C(CCc1ccccc1)N[C@H]1[C@H](OC(=O)c2cnccn2)CCC[C@@]12C(=O)N(Cc1ccccc1)c1ccccc12,.,.,.,.,2.6,.,.,.
CC1(C)CC2CC(C)(CN2c2ncnc3ccccc23)C1 (stereo not drawn),11.7,13.8,31.1,53.4,18.1,39.6,3.6,20.9
O=S(=O)(c1ccc2c(c1)nc(COc1ccc(Cl)cc1)n2CC1CCCO1)N1CCOCC1 (stereo not drawn),5.9,-11.3,7.4,59.9*,-27.9,45.4*,9.0,32.8*
Nn1c(SCC(=O)Nc2ccccc2-c2ccccc2)nnc1-c1n[nH]c2c1CCC2,.,.,.,.,8.4,.,.,.
COc1ccc(CCN2CC(C(=O)O)CC2=O)cc1 (stereo not drawn),2.3,-12.4,2.2,96.1*,2.6,2.9,2.7,-4.5
COc1cc(CNCc2cc(OC)ccc2OC)cc(OC)c1,-3.9,11.7,-5.3,57.2*,-11.1,14.4,9.9,-1.6
O=C(NNC(=O)c1cc([N+](=O)[O-])ccc1Cl)c1cccnc1,4.3,-17.2,-1.4,53.7,13.4,8.7,21.0,-23.6
C[C@H](NC(=O)[C@@H]1CCC(=O)N1Cc1ccco1)c1ccccc1,7.1,1.3,1.0,67.8*,-0.9,11.5,-8.9,-3.1
CC(=O)c1ccc(S(=O)(=O)Nc2ccc(-n3c(C)nc4ccccc4c3=O)cc2)cc1,7.5,7.2,-3.1,6.9,-19.1,.,.,.
COc1ccc(C)cc1NC(=O)CCN1CCN(c2ccccc2F)CC1,14.6,10.1,2.5,58.8*,4.9,14.8,10.8,-1.4
CCN(Cc1ccccc1)C(=O)C1C2C=CC3(CN(Cc4ccccc4)C(=O)C13)O2 (stereo not drawn),.,.,.,.,-7.7,.,.,.
O=C(c1ccccc1C(F)(F)F)N1CCC(Oc2cccnc2)CC1,.,.,.,.,8.5,.,.,.
CCN1CCN(C(=O)CCNC(=O)Cn2ccc3ccccc3c2=O)CC1,8.3,6.3,14.6,5.6,5.1,.,.,.
c1ccc(-c2ccc(C3=Nn4c(nnc4-c4ccncc4)SC3)cc2)cc1,.,.,.,.,7.0,.,.,.
CN(CC(=O)O)S(=O)(=O)c1ccc2c(c1)n(C)c(=O)c(=O)n2C,4.2,1.4,4.2,62.8*,-10.0,10.4,-2.5,-3.2
CC(C)N(CCCNC(=O)C1CCC(CNS(=O)(=O)c2ccccc2)CC1)Cc1ccccc1 (stereo not drawn),5.0,0.6,4.8,60.2*,22.5,27.5,18.2,-10.0
COc1ccc(/C=C/C2=CCN(Cc3ccc(OC)cc3)CC2)cc1,31.0,-0.9,16.2,50.4,3.8,17.7,10.6,-48.1
O=C(N/N=C\c1cc2c(cc1Cl)OCO2)c1cccnc1,-6.3,-1.5,-21.6,-14.6,-13.7,.,.,.
O=C(N/N=C\c1cc(Cl)ccc1O)c1ccc(S(=O)(=O)N2CCCCC2)cc1,-3.4,12.2,27.0,73.3*,-1.3,77.9*,37.2*,60.5*
CC(=O)N1[C@@H](CO)[C@@H](c2ccc(-c3cccc(F)c3)cc2)[C@@H]1CNCC1CCC1,.,.,.,.,0.3,.,.,.
COc1ccccc1Nc1nc(-c2c(C)nc3ncccn23)cs1,2.1,12.9,14.9,55.0*,11.7,67.5*,59.2*,27.6*
Cc1ccc2nc3c(cc(S(=O)(=O)c4ccccc4)c(=N)n3Cc3ccco3)c(=O)n2c1,-77.1,-72.3,-82.9,50.7,-28.5,-0.8,14.6,-38.9
COc1ccc(C2CCC3(CCC(=O)N3CCO)CC2)cc1 (stereo not drawn),.,.,.,.,23.4,.,.,.
CCOC(=O)N1CCN(C(=O)CSc2ccc3nnc(-c4ccncc4)n3n2)CC1,13.0,-5.5,21.1,58.9*,-11.8,8.7,33.1*,-11.7
SMILES,NR5A2 inv ag,SRC1 inh,NCOA3 inh,Gli-Sufu block,NCOA2 inhibitor,Gli-Sufu confirm,SufuKO cytotox,Wnt3a counter
C=CCN(Cc1ccc2c(c1)OCO2)C(C#Cc1ccccc1)c1ccccc1C(F)(F)F (stereo not drawn),.,.,.,.,-7.9,.,.,.
O=C(NCc1ccc(F)c(F)c1)C1C2C=CC3(CN(Cc4ccccc4)C(=O)C13)O2 (stereo not drawn),.,.,.,.,5.5,.,.,.
Cc1nc2ncccn2c1-c1csc(Nc2ccccc2)n1,-32.5,0.2,2.9,30.1,-6.2,.,.,.
CC(C)/C=C1\CC/C(=C\c2cccnc2)C1=O,37.8,-5.7,12.5,7.2,-13.7,.,.,.
O=C(CCCOc1ccc(Cl)cc1Cl)Nc1ccccc1C(=O)O,-141.8,-38.4,-49.0,-35.6,-3.9,.,.,.
COc1cc(C2C(C#N)=C(N)Oc3cc4c(cc32)OCO4)cc(OC)c1OC (stereo not drawn),13.7,-27.6,21.4,57.9*,-15.1,55.9*,51.0*,4.1
COc1cc(OC)cc(-c2cc3nc(C)c(CCC(=O)NC(C)CCc4ccco4)c(C)n3n2)c1 (stereo not drawn),-2.8,-1.8,11.7,20.9,31.6,.,.,.
CCCCCn1ccc(=N)cc1,-7.0,-7.2,8.6,24.3,16.5,.,.,.
Cc1ccccc1CN1CCN(CCCc2ccccc2)C(CCO)C1 (stereo not drawn),8.4,4.3,2.5,29.9,15.6,.,.,.
COc1ccc(-c2noc(CCCCC(=O)N3CCN(c4cc(C)ccc4C)CC3)n2)cc1,40.4,24.6,21.4,67.9*,36.6,72.9*,28.4*,29.5*
CCOc1ccccc1NC(=S)NC(=O)CCCOc1ccc(Cl)cc1Cl,-0.5,7.8,7.9,64.8*,-13.3,29.6,-1.4,-39.4
COC(=O)[C@H](C(C)C)N1Cc2nnn(Cc3ccccc3)c2-c2cc(F)ccc2S1(=O)=O,.,.,.,.,10.3,.,.,.
COc1ccc(C(=O)N2CCN(c3ccc([N+](=O)[O-])c(NCCc4ccc(OC)c(OC)c4)c3)CC2)cc1,35.3,22.8,32.0,78.8*,17.9,76.3*,32.4*,-17.1
O=C(/C=C/c1ccc(OCc2ccccc2)c(OCc2ccccc2)c1)c1cccnc1,27.4,3.3,27.0,53.4,20.7,25.3,14.6,-20.2
COC(=O)c1ccccc1NC(=O)CSc1nnnn1CC(=O)O,10.4,3.2,7.3,-10.9,9.9,.,.,.
Cc1ccc(NS(=O)(=O)c2cc([N+](=O)[O-])ccc2NNC(=S)Nc2cc(C)ccc2C)c(C)c1,5.6,19.1,22.5,62.3*,17.5,50.8*,4.2,61.8*
Cc1ccc(C)c(C(=O)COc2ccc(C)nc2[N+](=O)[O-])c1,-9.7,-8.9,-9.4,0.4,-13.3,.,.,.
CC(C)c1nnc(NC(=O)CC(=O)Nc2ccccc2C(=O)O)s1,-34.8,-5.1,-17.3,51.8,-30.0,43.8,-4.6,48.3*
CCOC(=O)[C@@]12CCC3=C1N(CCC3)C(=O)[C@H](CC(=O)NCCCOC)C2,.,.,.,.,9.1,.,.,.
CC1CCCCN1c1ncnc2ccccc12 (stereo not drawn),10.5,26.9,14.8,21.5,29.6,.,.,.
